Laboratory results published in PubChem BioAssay (NCATS).
Inconclusive results are not listed. Calls of active or inactive are those of the source. Calls come from the whole dose curve; as a rule, active = well fitted curve in the direction sought with a large enough effect; inconclusive = small, poorly fitted or top-dose-only effect, or another doubt; inactive = no such curve, though single readings can be large; an effect the other way counts as inactive or inconclusive.

Experiments:
[1] = Quantitative High-Throughput drug screen in 47 multiple myeloma cell lines against the NCATS MIPE library collection: ARD_JJKsccE7 cell viability assay (AID 1918929)
Summary of the method: (§1)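 We plated 500 myeloma cells per well, pinned in MIPE 4.0 compounds, and incubated for 48 hours at 37C. ATP was then quantified with CellTiter-Glo, with DMSO and media-only wells defining 100% and 0%.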

[2] = Quantitative High-Throughput drug screen in 47 multiple myeloma cell lines against the NCATS MIPE library collection: Karpas620_DSMZ cell viability assay (AID 1918959); note: nearly all actives have a fitted effect of over 30% in size
Summary of the method: (§2)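 Luminescent ATP measurement with CellTiter-Glo gives viability, scaled between DMSO-only wells (100%) and media-only wells (0%). Cells, 500 per well, faced library compounds for 48 hours at 37C.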

[3] = Quantitative High-Throughput drug screen in 47 multiple myeloma cell lines against the NCATS MIPE library collection: KMM1_JCRB cell viability assay (AID 1918960); note: nearly all actives have a fitted effect of over 30% in size
Summary of the method: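 ATP readout (CellTiter-Glo), 48 h drug incubation, 37 °C/5% CO2, 500 cells per well; normalisation to DMSO (100%) and media-only (0%) controls.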

[4] = Quantitative High-Throughput drug screen in 47 multiple myeloma cell lines against the NCATS MIPE library collection: Karpas417_ECACC cell viability assay (AID 1918961); conditions: Karpas417 myeloma viability, CellTiter-Glo ATP luminescence, 48 h; viability (% of DMSO): at 45.8 µM (top of the series)
Summary of the method: (§3)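 Steps: seed 500 cells per well; pin-transfer MIPE 4.0 library; incubate 48 h at 37C, 5% CO2, humidified; add CellTiter-Glo, 5 min room temperature; read luminescence.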

[5] = Quantitative High-Throughput drug screen in 47 multiple myeloma cell lines against the NCATS MIPE library collection: JIM3_ECACC cell viability assay (AID 1918963; note: nearly all actives have a fitted effect of over 35% in size)
Summary of the method: as §2

[6] = Quantitative High-Throughput drug screen in 47 multiple myeloma cell lines against the NCATS MIPE library collection: JIM1_ECACC cell viability assay (AID 1918964)
Summary of the method: as §1

[7] = Quantitative High-Throughput drug screen in 47 multiple myeloma cell lines against the NCATS MIPE library collection: INA6_PLB cell viability assay (AID 1918965; note: nearly all actives have a fitted effect of over 55% in size)
Summary of the method: as §3

[8] = Quantitative High-Throughput drug screen in 47 multiple myeloma cell lines against the NCATS MIPE library collection: JJN3_DSMZ cell viability assay (AID 1918966; note: nearly all actives have a fitted effect of over 50% in size)
Summary of the method: as §1

[9] = Quantitative High-Throughput drug screen in 47 multiple myeloma cell lines against the NCATS MIPE library collection: H1112_PLB cell viability assay (AID 1918967; note: nearly all actives have a fitted effect of over 30% in size)
Summary of the method: as §1

[10] = Quantitative High-Throughput drug screen in 47 multiple myeloma cell lines against the NCATS MIPE library collection: Karpas25_ECACC cell viability assay (AID 1918968; note: nearly all actives have a fitted effect of over 35% in size)
Summary of the method: as §1

[11] = Quantitative High-Throughput drug screen in 47 multiple myeloma cell lines against the NCATS MIPE library collection: KMS27_JCRB cell viability assay (AID 1918970); conditions: KMS27 myeloma cells, CellTiter-Glo ATP viability, 48 h; viability (% of DMSO): at 45.8 µM (top of the series); note: nearly all actives have a fitted effect of over 30% in size
Summary of the method: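 KMS27_JCRB myeloma cells, 500 per well, exposed 48 h at 37 C, 5% CO2 to MIPE 4.0 compounds. Viability from ATP by CellTiter-Glo luminescence, normalized to DMSO (100%) and medium-only (0%) wells.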

[12] = Quantitative High-Throughput drug screen in 47 multiple myeloma cell lines against the NCATS MIPE library collection: KMS12BM_JCRB cell viability assay (AID 1918971); note: nearly all actives have a fitted effect of over 35% in size
Summary of the method: (§4)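 CellTiter-Glo luminescence (ATP) after 48 h compound exposure, 37C/5% CO2; 500 cells/well; MIPE 4.0 approved/investigational drugs pinned in; DMSO = 100%, media only = 0% viability.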

[13] = Quantitative High-Throughput drug screen in 47 multiple myeloma cell lines against the NCATS MIPE library collection: KMS12PE_JCRB cell viability assay (AID 1918972); note: nearly all actives have a fitted effect of over 30% in size
Summary of the method: as §3

[14] = Quantitative High-Throughput drug screen in 47 multiple myeloma cell lines against the NCATS MIPE library collection: KMS21BM_JCRB cell viability assay (AID 1918974); conditions: ATP luminescence, 48 h; viability: at 45.8 µM (top of the series)
Summary of the method: as §1

[15] = Quantitative High-Throughput drug screen in 47 multiple myeloma cell lines against the NCATS MIPE library collection: KMS26_JCRB cell viability assay (AID 1918975); note: nearly all actives have a fitted effect of over 45% in size
Summary of the method: as §4

[16] = Quantitative High-Throughput drug screen in 47 multiple myeloma cell lines against the NCATS MIPE library collection: MMM1_PLB cell viability assay (AID 1918976); note: nearly all actives have a fitted effect of over 35% in size
Summary of the method: (§5)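 Inhibition of viability over 48 h was scored by ATP content (CellTiter-Glo) in 500-cell wells. Zero and full viability were defined by media-only and DMSO-only wells.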

[17] = Quantitative High-Throughput drug screen in 47 multiple myeloma cell lines against the NCATS MIPE library collection: MOLP8_DSMZ cell viability assay (AID 1918977); note: nearly all actives have a fitted effect of over 45% in size
Summary of the method: as §5

[18] = Quantitative High-Throughput drug screen in 47 multiple myeloma cell lines against the NCATS MIPE library collection: NCIH929_DSMZ cell viability assay (AID 1918978); note: nearly all actives have a fitted effect of over 35% in size
Summary of the method: as §5

[19] = Quantitative High-Throughput drug screen in 47 multiple myeloma cell lines against the NCATS MIPE library collection: KHM11_PLB cell viability assay (AID 1918962); note: nearly all actives have a fitted effect of over 35% in size
Summary of the method: as §2

[20] = Quantitative High-Throughput drug screen in 47 multiple myeloma cell lines against the NCATS MIPE library collection: KMS20_JCRB cell viability assay (AID 1918973); note: nearly all actives have a fitted effect of over 45% in size
Summary of the method: as §1
Potency is the fitted concentration of half-maximal effect.

Row | SMILES | Potency [1] | Potency [2] | Potency [3] | Potency [4] | Potency [5] | Potency [6] | Potency [7] | Potency [8] | Potency [9] | Potency [10] | Potency [11] | Potency [12] | Potency [13] | Potency [14] | Potency [15] | Potency [16] | Potency [17] | Potency [18] | Potency [19] | Potency [20]
1 | COc1ccc2c(c1OC)C(=O)OC2[C@H]1c2c(cc3c(c2OC)OCO3)CCN1C (some centres not stated) | 74.3 nM (active) | 26.4 nM (active) | 148 nM (active) | 2090 nM (active) | 83.3 nM (active) | 1 nM (active) | 52.6 nM (active) | 5260 nM (active) | 235 nM (active) | 235 nM (active) | 132 nM (active) | 41.8 nM (active) | 105 nM (active) | 148 nM (active) | 3320 nM (active) | 2640 nM (active) | 6620 nM (active) | 1870 nM (active) | – | –
2 | C=C(C)[C@@H]1CC[C@]2(C(=O)O)CC[C@]3(C)[C@H](CC[C@@H]4[C@@]5(C)CC[C@H](O)C(C)(C)[C@@H]5CC[C@]43C)[C@@H]12 | inactive | inactive | inactive | – | inactive | inactive | inactive | – | inactive | – | inactive | – | 37.2 nM (active) | – | inactive | – | inactive | inactive | 3720 nM (active) | –
3 | C=C[C@@H]1CN2CCC1C[C@H]2[C@H](O)c1ccnc2ccc(OC)cc12 (some centres not stated) | inactive | inactive | inactive | inactive | – | – | – | – | inactive | – | inactive | inactive | – | – | – | – | – | inactive | – | –
4 | OCCNC1CCCc2c1[nH]c1ccc(-c3ccccc3)cc21 (configuration not stated) | 26400 nM (active) | 23500 nM (active) | 18700 nM (active) | 10500 nM (active) | 18700 nM (active) | – | 7430 nM (active) | 23500 nM (active) | 20900 nM (active) | 9350 nM (active) | 23500 nM (active) | 37200 nM (active) | 8330 nM (active) | – | 20900 nM (active) | 20900 nM (active) | – | 13200 nM (active) | – | 5260 nM (active)
5 | CC(=O)N1CCN(c2ccc(OCc3nn(C)c(C)c3-c3cccc4c(CCCOc5cccc6ccccc56)c(C(=O)O)n(Cc5cccnc5)c34)cc2)CC1 | 118 nM (active) | 1870 nM (active) | 1180 nM (active) | – | 3320 nM (active) | 469 nM (active) | 33.2 nM (active) | – | 132 nM (active) | 83.3 nM (active) | 74.3 nM (active) | – | 469 nM (active) | – | 3720 nM (active) | – | 16600 nM (active) | 33.2 nM (active) | 2350 nM (active) | 52.6 nM (active)
6 | CCC(C=C[C@@H]1OC(=O)C=C[C@H]1C)=C[C@H](C)CC=CC(C)=C[C@@H](C)C(=O)[C@@H](C)[C@H](O)[C@@H](C)CC(C)=CC(=O)O | 34.9 nM (active) | 12.4 nM (active) | 22 nM (active) | – | 34.9 nM (active) | 15.6 nM (active) | 15.6 nM (active) | 22 nM (active) | 39.2 nM (active) | 19.6 nM (active) | 9.8 nM (active) | 19.6 nM (active) | 19.6 nM (active) | – | 31.1 nM (active) | 27.7 nM (active) | 19.6 nM (active) | 19.6 nM (active) | 43.9 nM (active) | 8.8 nM (active)
7 | CCCCCCCCCCCC(CC1OC(=O)C1CCCCCC)OC(=O)C(CC(C)C)NC=O (configuration not stated) | inactive | inactive | inactive | – | inactive | inactive | 332 nM (active) | 23500 nM (active) | inactive | inactive | – | 20900 nM (active) | – | – | – | 20900 nM (active) | – | inactive | inactive | 4.2 nM (active)
8 | C[C@H]1[C@@H](OC(=O)CCC(=O)O)O[C@@H]2O[C@@]3(C)CC[C@@H]4[C@H](C)CC[C@@H]1[C@@]24OO3 | 1480 nM (active) | 166 nM (active) | 332 nM (active) | – | 6620 nM (active) | 935 nM (active) | 2640 nM (active) | 1480 nM (active) | 16600 nM (active) | 2350 nM (active) | – | 5260 nM (active) | 1050 nM (active) | – | 14800 nM (active) | 5900 nM (active) | – | 2640 nM (active) | 3320 nM (active) | –
9 | c1ccc(CNc2nc(NCc3ccccc3)c3ccccc3n2)cc1 | 18700 nM (active) | 5260 nM (active) | 4690 nM (active) | – | 16600 nM (active) | 8330 nM (active) | 7430 nM (active) | 23500 nM (active) | 11800 nM (active) | 5900 nM (active) | 5900 nM (active) | 29600 nM (active) | 5900 nM (active) | – | 26400 nM (active) | 16600 nM (active) | 18700 nM (active) | 8330 nM (active) | 8330 nM (active) | 8330 nM (active)
10 | COc1cc2c(Nc3ccc(Cl)c(Cl)c3F)ncnc2cc1OCC1C[C@@H]2CN(C)C[C@H]2C1 | 13200 nM (active) | 4180 nM (active) | 18700 nM (active) | – | 4180 nM (active) | 14800 nM (active) | 1480 nM (active) | 1320 nM (active) | 2350 nM (active) | 2350 nM (active) | 5900 nM (active) | 5260 nM (active) | 1870 nM (active) | – | 2350 nM (active) | 23500 nM (active) | – | 2090 nM (active) | 5900 nM (active) | 1870 nM (active)
